In PubChem BioAssay AID504474 (National Center for Advancing Translational Sciences (NCATS), 2011):
Active and inactive are the calls of the source.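 The calls were made as follows: active = clear inhibition of the enzyme's cutting of labeled DNA at one or more tested doses; inactive = response stays at baseline.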

Each compound was assayed against Tyrosyl-DNA phosphodiesterase 1 (Homo sapiens) (UniProt Q9NUW8) (assay: Gel-Based Assay for Inhibitors of Tyrosyl-DNA Phosphodiesterase (TDP1): Hit Validation). Conditions: Recombinant TDP1, 32P-DNA substrate cleavage, gel densitometry.
Chain of Tyrosyl-DNA phosphodiesterase 1 (Homo sapiens) (Q9NUW8 whole entry, looked up): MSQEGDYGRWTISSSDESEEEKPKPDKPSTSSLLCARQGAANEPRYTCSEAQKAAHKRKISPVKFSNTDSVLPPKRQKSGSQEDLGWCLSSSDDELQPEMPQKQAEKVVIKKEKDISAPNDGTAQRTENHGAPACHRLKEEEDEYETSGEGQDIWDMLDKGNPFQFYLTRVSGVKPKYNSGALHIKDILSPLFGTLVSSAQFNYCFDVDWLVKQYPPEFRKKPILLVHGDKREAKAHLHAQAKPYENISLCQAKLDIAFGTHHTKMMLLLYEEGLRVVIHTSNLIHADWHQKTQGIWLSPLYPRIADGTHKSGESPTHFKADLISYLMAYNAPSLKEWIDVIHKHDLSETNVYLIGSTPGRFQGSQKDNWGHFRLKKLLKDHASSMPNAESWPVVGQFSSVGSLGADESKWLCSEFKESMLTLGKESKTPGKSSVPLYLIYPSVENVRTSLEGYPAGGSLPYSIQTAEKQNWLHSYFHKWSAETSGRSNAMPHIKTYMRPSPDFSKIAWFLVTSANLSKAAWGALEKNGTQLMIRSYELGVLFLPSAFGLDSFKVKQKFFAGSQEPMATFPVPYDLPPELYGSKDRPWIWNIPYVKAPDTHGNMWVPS
Text: Assay Overview: Human tyrosyl-DNA phosphodiesterase I (Tdp1) is a rational anticancer target because this enzyme is involved in the repair of DNA lesions created by the trapping of human DNA topoisomerase I (Top1) following treatment by anticancer agents such as camptothecins. Recombinant Tdp1 was expressed and purified from E. coli in the laboratory (Anthony et al, Nucleic Acids Research, 2007, Vol. 35, 4474-4484). See below for assay protocol. This is assay was used to validate select hits from the related primary AlphaScreen assay (AID: 485290) NIH Molecular Libraries Probe Production Network [MLPCN] NIH Chemical Genomics Center [NCGC] Assay Provider: Yves Pommier and Christophe Marchand, National Cancer Institute
5'-32P-labeled DNA substrate (1 nmol/L; N14Y; 5'-[…]-pY-3') was incubated with 0.2 nmol/L recombinant Tdp1 in the absence or presence of inhibitor for 15 min at room temperature in an assay buffer containing 1X PBS, pH 7.4, 80 mmol/L KCl and 0.01% Tween-20. Reactions were terminated by the addition of 1 volume of gel loading buffer [99.5% (v/v) formamide, 5 mmol/L EDTA, 0.01% (w/v) xylene cyanol, and 0.01% (w/v) bromophenol blue]. Samples were subjected to a 16% denaturing PAGE and gels were exposed after drying to a PhosphorImager screen (GE Healthcare). […]
With O=c1c2ccccc2nc2sc(Nc3cccc(Cl)c3)nn12 the Potency was 7.4 µM (active). O=c1c2ccccc2nc2sc(Nc3ccc(F)cc3)nn12 was tested, and the outcome was “inactive”.
